High-throughput results deposited in PubChem BioAssay by several laboratories.
GAA850 FXN act = frataxin GAA850 promoter activation | HEK293 lucGAA850 FXN promoter luciferase reporter, 24 h; percent of 10 µM SAHA response | activation, % at 6 µM | 0.56% of 360,000 active | AID 540364;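 active means activation above the average of all compounds screened plus 3 SD, cutoff fixed separately per campaign, cut at about 7.5% in these data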;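 further: 0% = DMSO wells and 100% = 10 µM SAHA wells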
Gli-Sufu antag = blocks Gli-Sufu signaling in a luciferase reporter; Sufu-KO-LIGHT fibroblasts, Gli luciferase reporter luminescence; inhibition, % at 5 µM; 0.74% of 340,000 active;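 active means inhibition above about 55%, limit read from the data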;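 further: 0% = DMSO-treated cells and 100% = wells with medium but no cells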
NR2F2 inh = NR2F2 (human) inhibition, primary screen. P24468. HEK293T NGFI-A luciferase reporter, luminescence. inhibition, % at 8.6 µM. 0.7% of 370,000 active. AID 686940;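 active means inhibition above a per-plate cutoff, mean inhibition of test wells between control levels plus 3 SD, cut at about 38% in these data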;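 further: cells cotransfected with COUP-TFII expression vector driving the NGFI-A reporter; 0% = median of COUP-TF2 test wells and 100% = reporter-only cells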
Target sequence (P24468 whole entry, looked up): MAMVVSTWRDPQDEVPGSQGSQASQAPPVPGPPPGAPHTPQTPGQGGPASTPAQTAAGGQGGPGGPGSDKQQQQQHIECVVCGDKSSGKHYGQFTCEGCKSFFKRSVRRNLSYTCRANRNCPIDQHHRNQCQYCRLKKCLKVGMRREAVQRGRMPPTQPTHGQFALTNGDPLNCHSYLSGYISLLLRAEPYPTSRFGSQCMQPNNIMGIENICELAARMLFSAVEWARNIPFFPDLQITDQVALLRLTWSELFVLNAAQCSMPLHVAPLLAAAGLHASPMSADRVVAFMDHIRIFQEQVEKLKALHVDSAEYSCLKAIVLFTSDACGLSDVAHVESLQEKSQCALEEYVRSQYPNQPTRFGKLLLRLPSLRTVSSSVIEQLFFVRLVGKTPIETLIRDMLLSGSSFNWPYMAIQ
SMARCA2 act = SMARCA2 function activation, primary screen | MG213 cells, MMTV-luciferase reporter, dexamethasone, overnight | activation, % at 9.1 µM | 1% of 370,000 active | AID 652017; in the data active means activation above about 7.8%;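 further: 0% = vehicle wells and 100% = reference activator wells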
H9c2 protect = myocardial damage modulation in H9c2 cells; H9c2 cardiomyocytes, H2O2 injury protection, ATPLite, 2 h; protection from H2O2 cell death, % at 20 µM; 0.63% of 360,000 active;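 active means compounds giving at least 50% protection of heart cells from peroxide-induced death in the single-dose screen, raw or plate-pattern-corrected value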;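 further: 0% = DMSO wells with peroxide and 100% = DMSO wells without peroxide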
GalR3 antagonist = antagonists of human GalR3; 0.44% of 360,000 active; HEK293 GalR3-CNG cAMP membrane potential fluorescence; galR3 body fused to GalR1 C-terminus; O60755; inhibition, % at 3 µM; AID 651719;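 active means inhibition above the screen-wide average plus 3 SD, cut at about 13% in these data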;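 further: forskolin and galanin both at EC90 stimulate the cells; cAMP rise reported by CNG channel membrane potential dye signal; 0% = forskolin plus galanin with DMSO and 100% = forskolin alone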
Target sequence (O60755 1-299 limits assumed): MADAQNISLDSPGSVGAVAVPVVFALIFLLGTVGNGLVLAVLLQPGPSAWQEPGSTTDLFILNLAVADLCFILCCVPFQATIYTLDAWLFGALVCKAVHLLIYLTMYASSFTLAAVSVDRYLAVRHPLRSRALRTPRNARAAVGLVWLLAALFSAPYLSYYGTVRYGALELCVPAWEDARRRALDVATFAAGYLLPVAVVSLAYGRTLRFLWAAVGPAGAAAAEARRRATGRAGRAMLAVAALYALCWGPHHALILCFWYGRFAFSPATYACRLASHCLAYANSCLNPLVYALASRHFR
Gli-Sufu confirm = confirmation of Gli-SUFU pathway antagonists; shares compounds with Gli-Sufu antag; Sufu-KO-LIGHT cells, Gli luciferase reporter, luminescence; inhibition, % at 5 µM; 40% of 2,500 active;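 active means mean inhibition at 5 µM reaching about 45%, limit read from the data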;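 further: plate controls were DMSO-treated cells for no effect and wells lacking cells for full effect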
Gli cytotox = counter-screen for Gli-SUFU antagonists: cytotoxicity; shares compounds with Gli-Sufu antag; Sufu-KO-LIGHT cells cytotoxicity, ATP luminescence; cytotoxicity, % at 5 µM; 32% of 2,500 active; AID 651994;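 active means mean cytotoxicity at 5 µM above about 25%, limit read from the data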;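 further: cells exposed to compound overnight for roughly 16 to 18 hours; plate controls were DMSO wells with cells for no effect and medium without cells for full effect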
Wnt3a counter = Wnt3a reporter inhibition counter-screen | shares compounds with Gli-Sufu antag | Wnt-LIGHT cells, Wnt3a-driven luciferase reporter, luminescence | inhibition, % at 6.25 µM | 20% of 2,500 active | AID 651995;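 active means mean inhibition above about 25%, limit read from the data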
Starred values were filed as active, the others as inactive; / = no result shown; ! = a repeat was not active. Compounds with a hit are over-represented: about 3.4% of the library has one in this group of screens.

SMILES | GAA850 FXN act | Gli-Sufu antag | NR2F2 inh | SMARCA2 act | H9c2 protect | GalR3 antagonist | Gli-Sufu confirm | Gli cytotox | Wnt3a counter
CN(Cc1ccc(C(F)(F)F)cc1)C(=O)C1CC(=O)N(Cc2ccco2)C1 (centres undefined) | 1.9 | -1.0 | 14.7 | 5.1 | -11.8 | -4.7 | / | / | /
CCOC(=O)C1CCN(C2=C(NS(=O)(=O)c3ccc(Br)cc3)C(=O)c3ccccc3C2=O)CC1 | 0.8 | 54.9 | 4.1 | -3.8 | -9.6 | -5.4 | 20.2 | 15.1 | 17.2
CCN1CCN(CCCN(Cc2ccco2)C(=S)Nc2ccc(Cl)c(C)c2)CC1 | -0.5 | 12.0 | 1.8 | 0.1 | -3.7 | 0.2 | / | / | /
COc1ccc(C2=NN(S(C)(=O)=O)C(c3cccs3)C2)cc1OC (centres undefined) | 5.8 | -41.4 | -33.5 | 6.7 | -2.8 | -0.5 | / | / | /
O=C(NCc1ccccc1Cl)c1[nH]c(C(F)(F)F)nc1-c1ccccc1 | / | / | 14.9 | -2.7 | -6.7 | -4.2 | / | / | /
CCCN1CCC(=O)N([C@H](CSc2ccc(C)cc2)Cc2ccccc2)CC1 | -1.0 | 29.9 | -13.8 | 1.3 | 7.0 | -13.7 | / | / | /
Cc1nc(N)nc(Nc2ccc(C#N)cc2)c1Br | 3.1 | 55.5* | 10.8 | -2.9 | -0.2 | 3.8 | 32.4 | 19.7 | -2.3
CCOC(=O)C(=O)NCC(c1cccs1)S(=O)(=O)c1ccc(Cl)cc1 (centres undefined) | 4.4 | 55.0 | 12.1 | -1.0 | 5.1 | -8.5 | 32.5 | 15.1 | 20.9
C=CCN(CC=C)Cc1cc(=O)oc2ccccc12 | / | / | -1.0 | 5.5 | -0.1 | -4.3 | / | / | /
O=C(Nc1ccccc1)N1CCC(C(=O)N2CCCC(C(F)(F)F)C2)CC1 (centres undefined) | 1.1 | 92.2* | 21.5 | -1.0 | -4.0 | -1.7 | 22.6 | 14.1 | -46.6
CCN1C(=O)CCN(C2CCCC2)c2nc(Nc3ccc(C(=O)NC4CCN(C)CC4)cc3OC)ncc21 | -6.0 | 71.5* | -122.2 | 0.8 | -29.8 | -2.5 | 60.4* | 23.9 | -87.4
Cc1cc(C)cc(NC(=O)C2CCC(CNC(=O)[C@@H]3Cc4ccccc4CN3)CC2)c1 (some centres undefined) | 1.8 | 56.9* | 26.0 | -4.1 | -3.1 | -3.0 | 17.8 | 10.6 | -59.4
O=C(CSCc1ccccc1)N=Nc1c(O)[nH]c2ccccc12 | 5.0 | -24.6 | -19.1 | 1.7 | -2.3 | 3.6 | / | / | /
O=C(CCCOc1ccc(Cl)cc1Cl)Nc1ccccc1C(=O)O | 2.4 | -35.6 | -6.1 | 2.2 | 3.8 | -6.2 | / | / | /
COc1ccc(CCN2CC(C(=O)O)CC2=O)cc1 (centres undefined) | -0.6 | 96.1* | -0.3 | -3.4 | 5.9 | -5.7 | 2.9 | 2.7 | -4.5
COc1ccc(NC(=O)NCCC2=CCCCC2)cc1 | 3.6 | -10.6 | -39.6 | 4.7 | -4.9 | -4.7 | / | / | /
NS(=O)(=O)c1ccc2nc(NC(=O)Nc3ccccc3F)sc2c1 | 5.9 | -97.2 | -29.3 | 4.0 | -8.5 | -5.6 | / | / | /
CCCOc1c(Cl)cc(C(=O)Nc2ccc3c(c2)OCO3)cc1OCC | -1.5 | 34.5 | 4.3 | -4.8 | -3.7 | -1.5 | / | / | /
COC(=O)[C@]12C[C@H](CC(=O)NCc3ccc(C)o3)C(=O)N(Cc3cccc4ccccc34)C1=C[C@H](C(C)C)O[C@@H]2C1CC1 | / | / | -4.9 | -4.3 | / | / | / | / | /
CC(OC(=O)CCC(=O)c1ccc(Cl)s1)C(=O)NC1(C#N)CCCCC1 (centres undefined) | 1.3 | 93.7* | -10.6 | -1.7 | 0.7 | -1.9 | 21.9 | 2.4 | -17.3
O=C(N/N=C\c1cc(Cl)ccc1O)c1ccc(S(=O)(=O)N2CCCCC2)cc1 | -4.8 | 73.3* | 8.1 | 3.0 | 62.8* | 1.6 | 77.9* | 37.2* | 60.5*
O=C(Nc1cc(N2CCCCC2)ncn1)c1ccccc1 | 2.3 | 71.5* | -33.8 | 6.2 | 2.7 | -9.7 | 76.9* | 5.1 | -72.5
COC(=O)c1sc(NC(=O)c2cc(-c3ccccc3)nc3ccccc23)c(C#N)c1C | -0.5 | 69.1* | -6.8 | -1.0 | -34.5 | 6.7 | 81.7* | 30.9* | 62.3*
CN(C)S(=O)(=O)NCCNc1ccc(C(F)(F)F)cc1[N+](=O)[O-] | 2.1 | 97.8* | 1.1 | -2.8 | -10.3 | -3.5 | 3.2 | 21.8 | -85.7
Cc1nn(C)c(C)c1NS(=O)(=O)c1cccc(Br)c1 | -0.3 | -1.8 | -1.6 | -2.9 | -6.8 | -4.2 | / | / | /
SMILES | GAA850 FXN act | Gli-Sufu antag | NR2F2 inh | SMARCA2 act | H9c2 protect | GalR3 antagonist | Gli-Sufu confirm | Gli cytotox | Wnt3a counter
CC1CCC(C(C)C)C(OC(=O)Cn2c(-c3ccc(Br)cc3)[n+](C)c3ccccc32)C1 (centres undefined) | 0.1 | 69.6*! | 23.6 | -8.3 | -20.5 | -2.4 | 70.0* | 41.2* | -26.7
O=C(C[C@H]1C/C=C\CC[C@@H](Cc2ccc(F)cc2)C(=O)OC[C@H]2CCCN2C1=O)N[C@@H](CO)Cc1ccccc1 | -0.8 | 0.7 | 7.1 | 0.9 | 12.0 | -5.2 | / | / | /
CCn1c(=NC(=O)CS(=O)(=O)c2ccccc2)sc2cccc(OC)c21 | 0.2 | 66.6* | 8.4 | -2.5 | -18.8 | -4.6 | 67.1* | 21.5 | 11.7
Cc1nc(Nc2ccc(F)cc2)nc(Nc2ccc(F)cc2)c1[N+](=O)[O-] | 3.2 | 52.8 | -5.9 | 0.3 | -20.7 | -0.7 | 12.9 | -2.0 | 42.2*
CCOc1ccccc1NC(=S)NC(=O)CCCOc1ccc(Cl)cc1Cl | 0.4 | 64.8* | 11.4 | -1.8 | -12.7 | -8.1 | 29.6 | -1.4 | -39.4
Cc1ccc(C[n+]2cccc(-c3ccccc3)c2)c(C)c1 | -1.0 | 83.7* | 25.5 | -7.5 | -19.2 | -2.1 | 83.9* | 21.4 | 56.4*
CN1C/C(=C/c2ccccc2)N2C(=O)C[C@@H](c3ccccc3)N=C12 | / | / | 8.3 | -1.9 | / | / | / | / | /
Nc1[nH]n(-c2ccccc2)c(=O)c1N=Nc1ccccc1 | 5.2 | -38.4 | -13.7 | 2.0 | 9.7 | -4.1 | / | / | /
C=CCOn1c(=O)c(-c2ccc(C)cc2)[n+]([O-])c2ccccc21 | 0.5 | 3.4 | 5.8 | 1.8 | -2.7 | -10.7 | / | / | /
O=C(CN1C(=O)c2ccccc2S1(=O)=O)c1ccccc1 | -4.6 | 73.0* | 20.9 | 1.0 | 9.9 | -3.6 | 80.1* | 10.9 | 93.3*
Cc1nc2sc(C(=O)NCc3ccncc3)c(N)c2c(C)c1Cl | / | / | -1.6 | 0.0 | / | / | / | / | /
CCOC(=O)N1CCN(C(=O)C2CCN(S(=O)(=O)N3CCCC3)CC2)CC1 | -2.1 | 56.2* | -3.9 | 1.2 | 0.6 | -2.3 | 19.8 | 4.7 | 10.7
N#Cc1ccccc1OCC(=O)NC(=O)NC1CCS(=O)(=O)C1 (centres undefined) | 3.3 | -15.1 | -23.2 | -2.4 | 10.4 | -1.7 | / | / | /
CC(=O)NC(CCS(C)(=O)=O)C(=O)Nc1cc(C)ccc1C (centres undefined) | 1.4 | 53.7 | 4.0 | -2.3 | 1.0 | / | 9.5 | 7.5 | -10.7
